TRHR PAM = TRH receptor (human) allosteric enhancement | P34981 | TRHR cells, fluo-8 calcium fluorescence, EC20 TRH enhancement | enhancement, % at 2 µM | 0.66% of 360,000 active; in the data active means enhancement above about 30%
Target sequence (P34981 whole entry, looked up): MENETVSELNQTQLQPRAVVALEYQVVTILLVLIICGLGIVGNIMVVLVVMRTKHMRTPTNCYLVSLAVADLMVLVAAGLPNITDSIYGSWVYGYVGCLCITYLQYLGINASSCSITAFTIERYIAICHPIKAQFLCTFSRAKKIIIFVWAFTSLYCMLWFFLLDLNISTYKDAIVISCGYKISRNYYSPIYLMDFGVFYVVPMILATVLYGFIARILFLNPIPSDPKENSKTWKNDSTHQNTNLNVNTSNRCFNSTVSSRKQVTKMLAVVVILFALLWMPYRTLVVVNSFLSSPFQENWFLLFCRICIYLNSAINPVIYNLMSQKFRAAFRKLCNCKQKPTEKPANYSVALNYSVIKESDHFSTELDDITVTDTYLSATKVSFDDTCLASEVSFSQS
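Enhancer read-out: after compound pinning and an initial kinetic agonist-mode read, an EC20 of TRH (10 nM final) was injected and fluo-8 calcium signal (Ex 480/Em 530) followed at 1 s/cycle for 100 cycles in TRHR-expressing cells.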
TRHR agonist = activates the human TRH receptor | P34981 | activation, % at 2 µM | AID 493084 | TRHR cells, calcium flux fluo-8, FDSS agonist mode | 0.18% of 360,000 active
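TRHR-expressing cells, plated overnight in medium with 10% serum, were loaded with fluo-8 calcium dye at room temperature. After a 10 s baseline, library compound was pin-added and calcium release was recorded kinetically (ex 480/em 530) as agonist response.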
D1 ag = activates the human D1 dopamine receptor; P21728; HEK293 T-REx D1 cells, calcium flux, agonist mode; activation, % at 2 µM; 1% of 360,000 active; AID 504660
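Tetracycline-induced HEK293 TREx D1 cells, force-coupled to calcium signalling, were dye-loaded with a no-wash calcium kit. Compound was pin-added after a 10 s baseline. Fluorescence was read kinetically at 1 cycle/s for 180 s, with calcium rises flagged as agonism.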
D1 antagonist = blocks dopamine activation of the human D1 receptor; P21728; HEK293 TREx D1 cells, calcium flux, dopamine EC80; hits give low values; activity change, negative = inhibition, % at 10 µM; 3.2% of 360,000 active; AID 504652; in the data active means activity change below about -30%
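Using tetracycline-induced force-coupled D1 Hek293 cells and a calcium dye, signals were followed for 180 s after compound, then for 180 s after EC80 dopamine, to detect inhibitors.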
D1 potentiator = potentiators of human D1 dopamine receptor. P21728. HEK293 TREx D1 cells, calcium flux, dopamine EC20 potentiation. potentiation, % at 10 µM. 0.036% of 360,000 active. AID 504651; in the data active means potentiation above about 30%
Of the large screens only hits and unclear results are named; the others gave an inactive call; ! = not confirmed by another sample. Rows were chosen to be rich in hits. Some 4.7% of all compounds tested hit in one or more screens of this group. Unless noted, no stated cut-off is given here; in the data, active means activation above about 30%; inactive means the rest.

O=c1c2ccccc2nc(/C=C\c2ccc(F)cc2)n1-c1ccccc1F	none
CC(C)[C@H]1C(=O)N2CCC[C@H]2[C@]2(O)O[C@](NC(=O)[C@@H]3C=C4c5cccc6[nH]cc(c56)C[C@H]4N(C)C3)(C(C)C)C(=O)N12	D1 antagonist -34
O=C(CCC(=O)N1C[C@H]2C[C@@H](C1)c1cccc(=O)n1C2)NCc1ccc(F)cc1	none (no result: D1 antagonist)
Cc1ccc2[nH]c(C)c(CCNCc3ccco3)c2c1	none
CCCCc1nc2ccccc2c(=O)n1-c1cccc(OC)c1	none
O=C(c1ccc2c(c1)N(Cc1ccc(F)cc1Cl)C(=O)c1ccccc1S2)N1CCC2(CC1)OCCO2	none
COc1c(C)cc(C(=O)C2CCCN(Cc3ccccn3)C2)cc1C (stereo not drawn)	none
Cc1cccc(N2C(=O)/C(=C/N3CCN(C(=O)c4ccco4)CC3)C(=O)NC2=S)c1	none
CC(C)Cc1nc2cccnc2n1C1CCNCC1	none
CN(C)CCNC(=O)c1cccn(Cc2cccc(C(F)(F)F)c2)c1=O	none
OC(CN1CCC(c2c[nH]c3ccccc23)CC1)C(F)(F)F (stereo not drawn)	D1 antagonist -41
Cc1cc(C=C(C#N)C#N)ccc1N1CCCC1	D1 ag 51
N#Cc1ccc(NC(=O)CN2C(=O)NC3(CCCCCCC3)C2=O)cc1Cl	D1 antagonist -57
Cc1ccc(C2=NCC(=O)N(CC(=O)N3CCCCC3)c3sc(C)c(C)c32)cc1	TRHR PAM 30
CCOC(=O)C(O)(c1ccc(N(CC)C(=O)COc2ccccc2)cc1)C(F)(F)F (stereo not drawn)	none
COCCN1C(=O)NC(=O)/C(=C\c2ccc(Br)cc2)C1=O	D1 antagonist -55
CC(Cc1ccccc1Sc1ccccc1)N(C)C (stereo not drawn)	D1 antagonist -68
CC(Cc1ccccc1Sc1ccc(O)cc1)N(C)C (stereo not drawn)	D1 antagonist -48
O=C1C2CCN(CC2)C1Cc1ccccc1O (stereo not drawn)	none
CN(C)c1ccc(/C=C2/C(=O)NC(=O)N(CCc3ccc(F)cc3)C2=O)cc1	none
CCC1(CC)C(=N)N(C)C(=O)NC1=O	none
Cc1ccc(-n2c(/C=C/c3ccccc3)nc3ccccc3c2=O)cc1Cl	none
CCc1ccc(-n2nc(C)c3c2NC(=O)CSC3c2ccc(C(=O)OC)cc2)cc1 (stereo not drawn)	D1 antagonist -43
O=[N+]([O-])c1ccc(NC2CCCC2)c2ccncc12	TRHR PAM 35
Cc1ccc(OCC(=O)Nc2ccc(Cl)cc2C(=O)c2ccccc2)c(Br)c1	none
Oc1ccc(CC2CC3CCN2CC3)cc1O (stereo not drawn)	none
CCCN(CCC)C1CCc2ccc(O)cc2C1 (stereo not drawn)	D1 antagonist -61
CCOc1ccc(N2C(=O)/C(=C/c3ccc(C)o3)C(=O)NC2=S)cc1	none
Cc1ccccc1-n1nc(C)c2c1NC(=O)CSC2c1ccc(N(C)C)cc1 (stereo not drawn)	none
C/C(=N\N=C(N)N)c1ccccc1	D1 antagonist -38
CC1=NCCc2c1[nH]c1cc(O)ccc21	D1 ag 405
COC(=O)C1=C(c2ccc(OC)c(OC)c2)C[C@@H]2CC[C@H]1N2C(=O)NCC1CC1	none
O=[N+]([O-])c1ccc(NC2CCN(Cc3ccccc3)CC2)c2ccncc12	none
NC(=O)c1cn(C2OC(CO)C(O)C2O)c2ncnc(N)c12 (stereo not drawn)	none
Cc1ccc(N2C(=O)/C(=C/N3CCN(C(=O)c4ccco4)CC3)C(=O)NC2=S)cc1C	D1 antagonist -35
CCOC(=O)C(O)(c1ccc(NC(=S)NC(=O)c2ccc(Cl)cc2Cl)c(C)c1)C(F)(F)F (stereo not drawn)	D1 ag 54, D1 antagonist -35
CC(c1ccc(F)cc1)n1cc(C(=O)NCc2ccc3c(c2)OCO3)nn1 (stereo not drawn)	D1 ag 31
CCC(C(=O)Nc1ccccc1F)N1C(=O)CN=C(c2ccccc2)c2ccccc21 (stereo not drawn)	none
CC(C)(C)c1cc([N+](=O)[O-])cc(C(C)(C)C)c1O	D1 ag 34, D1 antagonist -36
Cc1ccc(-n2nc(C)c3c2NC(=O)CSC3c2ccc(O)cc2)cc1Cl (stereo not drawn)	none
Cc1cc(-n2c(/C=C/c3ccc(Br)s3)nc3ccccc3c2=O)ccc1Br	none
Cc1cc(NC(=O)c2cccn(Cc3cccc([N+](=O)[O-])c3)c2=O)no1	none (no result: D1 antagonist)
O=C(Nc1ccc(OC(F)(F)F)cc1)c1cccn(Cc2ccccc2Cl)c1=O	none
Cc1ccc(-c2nn3c(=O)cc(CN4CCN(C(=O)COc5ccc(C)c(C)c5)CC4)nc3s2)cc1	none
CN1CCN(c2ccc(S(C)(=O)=O)cc2[N+](=O)[O-])CC1	none
CCc1ccc(-n2nc(C)c3c2NC(=O)CSC3c2ccccc2C)cc1 (stereo not drawn)	none
CNC(=O)c1cccn(Cc2cccc(C(F)(F)F)c2)c1=O	D1 antagonist -32
CCOC(=O)C1=C(N)OC2=C(C(=O)CC(C)(C)C2)C12C(=O)Nc1ccccc12 (stereo not drawn)	D1 antagonist -37
COc1ccccc1CC1/C(=N/O)C2CCN1CC2 (stereo not drawn)	D1 antagonist -69
COC(=O)C(Cc1ccc(N(CCCl)CCCl)cc1)N=Cc1ccccc1O (stereo not drawn)	D1 antagonist -40
O=C(Nc1ccc(Cl)cc1C(=O)c1ccccc1Cl)c1ccco1	D1 antagonist -39
C/C(=N\N1CCCCCC1)c1c(O)n(-c2ccc(C)cc2)c(=O)[nH]c1=O	D1 antagonist -40
C[N+]1(CC2COC(c3ccco3)O2)CCCCC1 (stereo not drawn)	D1 antagonist -33
CCOc1ccc(CN(CCc2ccc3c(c2)OCO3)Cc2cc(OC)ccc2O)cc1	none
NC(N)=N/N=C/c1ccc(N(c2ccccc2)c2ccccc2)cc1	none
O=C(Nc1ccccc1C(F)(F)F)c1cccn(Cc2ccccc2)c1=O	none (no result: D1 antagonist)
Cc1cc(C)cc(-n2c(=O)[nH]c3ccccc3c2=O)c1	none
Cc1ccc(/C=C2\C(=O)NC(=O)N(CCc3ccc(F)cc3)C2=O)o1	TRHR PAM 37
COc1ccc(Br)cc1C1SCC(=O)Nc2c1c(C)nn2-c1ccccc1C (stereo not drawn)	none
CC(C)(C)c1ccc(O)c(N=Cc2c(O)ccc3ccccc23)c1	TRHR agonist 63, D1 ag 258
COc1ccc(-c2nc(CN3C(=O)CN=C(c4ccccc4)c4cc(Cl)ccc43)c(C)o2)cc1	none
COc1ccc2c3c([nH]c2c1)C(C)=NCC3	none
COC(=O)c1cc(C(O)(C(=O)OC)C(F)(F)F)c(/N=C/N(C)C)s1 (stereo not drawn)	TRHR PAM 39
